Test results as given in PubChem BioAssay (EPA / NIEHS).
Values joined by “and” are separate entries in the source; they are usually repeats but may differ in a detail not shown here. Equal values may be shown once. Results filed as inconclusive are left out. Some structures have more than one record in an assay (separate samples or runs), and their calls can disagree. Active and inactive are the calls of the source. How the source made its calls, unless noted: active means hit-call score of the fitted dose curve at least 0.9, where 1 is the maximum; inactive means score below 0.9.

Legend:
[1] = CCTE_Shafer_MEA_acute_AB: CCTE's Alamar Blue Assay for Cytotoxicity in the Neural Acute Assay, Shafer Lab (AID 2284069; active means hit-call score of the fitted dose curve at least 0.9, where 1 is the maximum;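 further: active compounds lower the viability signal compared with DMSO wells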)
Method in brief: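 Read-out: resazurin fluorescence (ex 544, em 590 nm) after CTB reagent at 1:6 dilution in fresh media. Cells: primary rat cortical neuron networks, DIV 13 or 15, chemically exposed on MEA plates; DMSO as negative control/baseline.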

[2] = CCTE_Shafer_MEA_dev_inter_network_spike_interval_mean: CCTE's Neural Network Formation Assay for Mean Inter-network Spike Interval, Shafer Lab (AID 2284047);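 on AC50: potency for a decrease in mean inter-network spike interval below DMSO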
Method in brief: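 Primary rat cortical neurons on PEI-coated 48-well MEAs (16 electrodes/well) were exposed from plating day 0 to DIV 12, with dosing renewed at DIV 5 and 9. Recordings at DIV 5, 7, 9, 12 were collapsed by trapezoidal AUC, loss-of-signal fit vs DMSO.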

[3] = CCTE_Shafer_MEA_dev_network_spike_number: CCTE's Neural Network Formation Assay for Number of Network Spikes, Shafer Lab (AID 2284048);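 further: synchronized bursts across electrodes counted on days 5 7 9 12 and integrated as AUC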;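 on AC50: fit as a loss of signal meaning fewer network spikes than DMSO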
Method in brief: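 Rat cortical primary cultures on 48-well MEA (16 electrodes/well); continuous exposure DIV 0–12, full medium and treatment exchange DIV 5, 9. Readout: network spike count, AxIS adaptive detection, recordings DIV 5/7/9/12 collapsed to AUC; loss-of-signal fit, DMSO baseline.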

[4] = CCTE_Shafer_MEA_dev_network_spike_peak: CCTE's Neural Network Formation Assay for Mean Number of Electrodes in Network Spike, Shafer Lab (AID 2284049);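 on AC50: fitted for loss of signal meaning fewer electrodes in network spikes than DMSO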
Method in brief: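 Network-spike peak electrode count from recordings on days 5, 7, 9 and 12 was combined as trapezoidal area under the curve. Rat cortical cultures were treated continuously from plating, with compound renewed at each feed (DIV 5, 9); fits versus DMSO.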

[5] = CCTE_Shafer_MEA_dev_spike_duration_mean: CCTE's Neural Network Formation Assay for Mean Spike Duration, Shafer Lab (AID 2284051);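 further: mean network spike duration pooled as area under curve over DIV 5 to 12 recordings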;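 on AC50: potency for a decrease in mean network spike duration versus DMSO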
Method in brief: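 Rat cortical primary cultures, 48-well MEA (16 electrodes/well); compound from plating, renewed DIV 5, 9. Network spike duration (AxIS adaptive detector) recorded DIV 5/7/9/12, combined as trapezoidal AUC; loss direction vs DMSO.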

[6] = CCTE_Shafer_MEA_dev_network_spike_duration_std: CCTE's Neural Network Formation Assay for Standard Deviation of Network Spike Duration, Shafer Lab (AID 2284052);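 further: area under curve of spike duration SD across recording days 5 to 12; hits are decreases in network spike duration SD versus DMSO vehicle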
Method in brief: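 Rat cortical cultures, 1.5 x 10^5 cells/well, exposed continuously from plating to DIV 12 with media/compound renewal at DIV 5, 9. Spontaneous activity recorded DIV 5/7/9/12, AxIS adaptive spike detector; AUC across days; negative direction vs DMSO.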

[7] = CCTE_Shafer_MEA_dev_per_network_spike_spike_number_mean: CCTE's Neural Network Formation Assay for Mean Number of Spikes in a Network Spike, Shafer Lab (AID 2284053);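 on AC50: fitted as decrease in spikes per network spike relative to DMSO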
Method in brief: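 Rat cortical primary cultures on 48-well MEA; compound from day 0, re-dosed with full media change DIV 5, 9. Recorded DIV 5, 7, 9, 12; spikes in 0.05 s window at network-spike peak ÷ total network spikes; AUC; loss vs DMSO.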

[8] = CCTE_Shafer_MEA_dev_LDH: CCTE's Lactate Dehydrogenase Assay for Cytotoxicity in the Neural Network Formation Assay, Shafer Lab (AID 2284068; active means hit-call score of the fitted dose curve at least 0.9, where 1 is the maximum;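 further: exposure for twelve days from plating with re-dosing on DIV 5 and 9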)
Method in brief: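 Rat cortical primary neurons, MEA culture; dosing day 0–12, full medium plus compound exchange DIV 5, 9. Read-out: LDH enzyme activity, spectrophotometric. DMSO = negative control/baseline; signal loss → cytotoxicity.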

[9] = CCTE_Shafer_MEA_acute_LDH: CCTE's Lactate Dehydrogenase Assay for Cytotoxicity in the Neural Acute Assay, Shafer Lab (AID 2284086; active means hit-call score of the fitted dose curve at least 0.9, where 1 is the maximum;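 further: active means LDH release rises above DMSO vehicle level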)
Method in brief: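 LDH released during 40 min compound exposure of primary rat cortical cultures, quantified by absorbance at 490 nm in collected medium. Fitting direction positive versus DMSO vehicle.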

[10] = CCTE_Shafer_MEA_dev_mutual_information_norm: CCTE's Neural Network Formation Assay for Mutual Information Normalization, Shafer Lab (AID 2284091);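 on AC50: mutual information between electrodes summarised as area under curve across four recording days; potency is for a decrease in mutual information relative to DMSO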
Method in brief: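 Neurons from rat cortex were seeded at 1.5 x 10^5 cells/well onto PEI-coated MEAs in a laminin drop, then exposed to compound from day 0 for twelve days. Network recordings on four days gave mutual information, summarised by AUC relative to DMSO.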

[11] = CCTE_Shafer_MEA_dev_correlation_coefficient_mean: CCTE's Neural Network Formation Assay for Mean Correlation Coefficient, Shafer Lab (AID 2284093);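 on AC50: well mean pairwise spike train correlation integrated as AUC over recording days 5 to 12; potency fitted for loss of correlation relative to DMSO vehicle wells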
Method in brief: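 Rat cortical cultures, 1.5 x 10^5 cells/well, dosed from day 0 for 12 days. Spontaneous spikes recorded DIV 5/7/9/12; electrode-pair correlation coefficients averaged, AUC taken. Fit in loss direction vs DMSO.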

[12] = UKN2_HCS_IMR90_neural_migration: University of Konstanz (UKN) Leist Lab Neural Crest Cell Migration Assay in human induced IMR90 Pluripotent Stem Cells (UKN2) (AID 2284204); settings: actives raise or lower the signal
Method in brief: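 Stopper-exclusion migration (cMINC), human iPSC-derived neural crest cells; N2-S + EGF/FGF; compound added 24 h post-stopper removal, 24 h exposure. Readout: calcein-AM/Hoechst 30 min, HCS fluorescence imaging; bidirectional fitting, DMSO baseline.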

[13] = IUF_NPC1b_proliferation_BrdU_72hr: Leibniz Research Institute for Environmental Medicine (IUF) 72-hour Neural Progenitor Cell Bromodeoxyuridine (BrdU) Proliferation Assay (NPC1b) (AID 2284207)
Method in brief: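 Luminescent BrdU ELISA measured DNA synthesis during the last 16 h of a 72 h exposure of primary human neural progenitor spheres grown with EGF and FGF. Signal was fitted relative to DMSO controls.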

[14] = IUF_NPC1a_proliferation_area_72hr: Leibniz Research Institute for Environmental Medicine (IUF) 72-hour Neural Progenitor Cell Proliferation Area Assay (NPC1a) (AID 2284208)
Method in brief: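 hNPC spheres (human fetal cortex, GW 16-19), one per poly-Hema U-bottom well; EGF+FGF medium; dosed day 0, no re-dosing; 72 h, 37C, 5% CO2; phase-contrast sphere area; DMSO = baseline; minus-GF = positive ctrl.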

[15] = CCTE_Mundy_HCI_Cortical_Synap_Neur_Matur_NeuriteSpotCountPerNeuriteLength: CCTE's Synaptogenesis and Neurite Maturation Assay in rat cortical cells for Neurite Spot Count per Neurite Length, Mundy Lab (AID 2284210)
Method in brief: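 Read-out: synaptophysin puncta counted along MAP2-stained neurites, normalised to neurite length, by automated high-content imaging. Rat cortical cells; AraC DIV 5; chemical dosing DIV 7; termination DIV 12. DMSO baseline.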

[16] = UKN5_HCS_SBAD2_cell_viability: Viability Assessment in the University of Konstanz (UKN) Leist Lab Neurite Outgrowth Assay in human iPSC-derived immature Dorsal Root Ganglia Neurons (UKN5) (AID 2284056)
Method in brief: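 iPSC-derived immature peripheral neurons (SBAD2) seeded on Matrigel with CHIR99021, SU5402 and DAPT, dosed 1 h later for 24 h. Viability from Hoechst H-33342 and calcein-AM live staining, high-content imaging; bidirectional fit versus DMSO.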

[17] = UKN5_HCS_SBAD2_neurite_outgrowth: University of Konstanz (UKN) Leist Lab Neurite Outgrowth Assay in human iPSC-derived immature Dorsal Root Ganglia Neurons (UKN5) (AID 2284070); settings: actives raise or lower the signal
Method in brief: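 Neurite area from calcein-AM high-content images after 24 h exposure (staining included), with H-33342 for viability, fitted both directions against DMSO. Cells: thawed immature SBAD2 peripheral neurons, 100.000 cells/cm2, with CHIR99021, SU5402, DAPT; dosing 1 h after seeding.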

[18] = UKN4_HCS_LUHMES_neurite_outgrowth: University of Konstanz (UKN) Leist Lab Neurite Outgrowth Assay in human LUHMES cells (UKN4) (AID 2284206); settings: actives raise or lower the signal
Method in brief: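 After 24 h compound treatment beginning shortly after replating of 2-day-differentiated LUHMES cells, calcein-AM and H-33342 live staining allowed high-content imaging of neurite area and viability. Fitted bidirectionally against DMSO.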

DIO2 (gene 1734) = assay: CCTE_GLTED_hDIO2: CCTE's human Deiodinase 2 (DIO2) Inhibition Assay, Great Lakes Toxicology and Ecology Division (GLTED) Lab (AID 2284050; active means hit-call score of the fitted dose curve at least 0.9, where 1 is the maximum)
Method in brief: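 Iodide released by human deiodinase 2 over 3 h with test chemical, measured spectrophotometrically via Sandell-Kolthoff cerium/arsenic reaction. Run n=3; inhibition referenced to DMSO.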

DIO3 (gene 1735) = assay: CCTE_GLTED_hDIO3: CCTE's human Deiodinase 3 (DIO3) Inhibition Assay, Great Lakes Toxicology and Ecology Division (GLTED) Lab (AID 2284055; active means hit-call score of the fitted dose curve at least 0.9, where 1 is the maximum;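 further: potency is for inhibition seen as loss of released iodide signal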)
Method in brief: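 Inhibition is read as reduced iodide release, measured spectrophotometrically by the Sandell-Kolthoff cerium/arsenic reaction. Adenovirus-expressed human DIO3 enzyme is exposed to chemical for 3 h, n=3 plates. Iodinated chemicals, nitrite, iron or thiocyanate may interfere.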

Measured: AC50

COP(=S)(OC)Oc1ccc(SC)c(C)c1
inactive: [1]

CC1(C)C(C=C(Cl)Cl)C1C(=O)OC(C#N)c1ccc(F)c(Oc2ccccc2)c1 (stereo unspecified)
active: [3] 235 nM and 10.6 µM and 6.32 µM | [4] 10 µM and 11.1 µM and 15 µM | [5] 5.46 µM and 10.2 µM and 8.39 µM | [6] 3.51 µM and 3.76 µM | [7] 3.15 µM and 12.1 µM and 11.9 µM | [8] 42.3 µM | [10] 268 nM and 6.41 µM and 2.77 µM | [11] 1.06 µM and 8.22 µM and 7.24 µM | [13] 8.05 µM | [15] 82.7 µM
inactive: [2] | [6] | [8] | [1] | [9] | [12] | [14] | [15]

CC(C)N(C(=O)COc1nnc(C(F)(F)F)s1)c1ccc(F)cc1
inactive: [2] | [3] | [4] | [5] | [6] | [7] | [16] | [8] | [17] | [9] | [10] | [11] | [12] | [18] | [13] | [14] | [15]
active: [4] 23.3 µM | [5] 24.5 µM | [7] 15 µM | [8] 15 µM | [11] 15 µM

COP(=O)(OC)OC=C(Cl)Cl
active: [3] 983 nM | [4] 2.87 µM | [5] 1.45 µM | [6] 0.852 µM | [7] 1.94 µM | [8] 3.8 µM | [10] 0.378 µM | [11] 0.656 µM | [14] 14.2 µM
inactive: [2] | [3] | [4] | [5] | [6] | [7] | [8] | [10] | [11] | [12] | [13] | [15]

CC1(c2ccc(Oc3ccccc3)cc2)OC(=O)N(Nc2ccccc2)C1=O (stereo unspecified)
active: [2] 3.1 µM | [3] 3390 nM | [4] 5.73 µM | [5] 3.17 µM | [6] 3.66 µM | [7] 4.26 µM | [8] 3.28 µM | [10] 1.34 µM | [11] 1.79 µM | [14] 39.6 µM | [15] 37.6 µM
inactive: [12] | [13]

Clc1ccccc1-c1nnc(-c2ccccc2Cl)nn1
inactive: [1] | [9]

Oc1ccc(Cl)cc1Cc1ccccc1
active: DIO2 (gene 1734) 132 µM | DIO3 (gene 1735) 158 µM
inactive: [1] | [9]

O=C(O)C(F)(F)C(F)(F)C(F)(F)C(F)(F)C(F)(F)C(F)(F)C(F)(F)F
active: [4] 13.9 µM | [16] 768 µM | [17] 899 µM | [18] 78.1 µM | [13] 6.45 µM and 11.7 µM
inactive: [2] | [3] | [4] | [5] | [6] | [7] | [8] | [10] | [11] | [12] | [14] | [15]

Oc1cc(Cl)ccc1Oc1ccc(Cl)cc1Cl
inactive: [2] | [3] | [1] | [9]
active: [4] 9.85 µM | DIO2 (gene 1734) 84 µM | [5] 10 µM | [6] 7.04 µM | [7] 9.32 µM | DIO3 (gene 1735) 85.5 µM | [8] 6.58 µM | [10] 8.5 µM | [11] 9.23 µM

COP(=S)(OC)Oc1ccc([N+](=O)[O-])cc1
active: [4] 23.4 µM | [7] 24.6 µM | [11] 23 µM
inactive: [2] | [3] | [5] | [6] | [10] | [18] | [13] | [14] | [15]

O=C(O)COc1ccc(Cl)cc1Cl
inactive: [2] | [3] | [5] | [6] | [7] | [11] | [12] | [14] | [15]
active: [4] 50 µM | [8] 15 µM | [10] 12.1 µM | [13] 50.1 µM
